From PubChem BioAssay AID1159566 (Broad Institute, 2015)
Results with a measured potency or affinity are listed apart.

Test: P. falciparum Dd2 growth inhibitors, dose response, SYBR Green, dry powder samples (AID 1159566)
Details: SYBR Green fluorescence; series mostly up to 19.5 µM; activity change: at the top concentration; call rule not given here

Activity change, inactive:
C[C@@H]1CN([C@H](C)CO)C(=O)c2cccc(NC(=O)c3ccc(-c4nccs4)cc3)c2O[C@H]1CN(C)Cc1ccc(C(F)(F)F)cc1 29.4%
COc1cccc(C#Cc2ccc([C@H]3[C@@H](CO)N(C(=O)c4ccccn4)[C@H]3C#N)cc2)c1 -5.01%
COc1ccc(S(=O)(=O)Nc2ccc3c(c2)CC(=O)N([C@@H](C)CO)C[C@H](C)[C@H](CN(C)S(=O)(=O)c2ccc(OC)cc2)O3)cc1 43.3% [at 21 µM]
O=C(NC[C@@H]1CC[C@H]2[C@H](CN2Cc2cc(-c3ccccc3)on2)O1)c1ccc2c(c1)OCO2 19%
Cc1ccccc1-c1ccccc1[C@H]1[C@@H](C#N)N(C(=O)c2ccccc2)[C@@H]1CO 7.53%
